# The source made the active and inactive calls. Rule for the calls: active = hit-call score of the fitted dose curve at least 0.9, where 1 is the maximum; inactive = score below 0.9.
# Experiments:
# Conditions in all cases: mRNA level, 48 h; actives raise or lower the signal
# [1] = read-out: Insulin Like Growth Factor 1 (IGF1), IGF1 (gene 3479); assay: LTEA_HepaRG_IGF1: Life Technologies and Expression Analysis (LTEA) Assay for Insulin Like Growth Factor 1 (IGF1) using HepaRG (AID 2283506)
# Method in brief: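 Endpoint: IGF1 mRNA change by qRT-PCR, housekeeping-normalized, fitted bidirectionally relative to 0.5% DMSO vehicle. Human HepaRG cells were treated 48 h in serum-free induction medium, eight half-log concentrations topping at 100 uM.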
# [2] = read-out: Intercellular Adhesion Molecule 1 (ICAM1), ICAM1 (gene 3383); assay: LTEA_HepaRG_ICAM1: Life Technologies and Expression Analysis (LTEA) Assay for Intercellular Adhesion Molecule 1 (ICAM1) using HepaRG (AID 2283507)
# Method in brief: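 ICAM1 transcript levels measured by qRT-PCR, normalized to three housekeeping genes (ACTB, GAPDH, POLR2A), after 48 h chemical exposure of HepaRG cells. Duplicate eight-point half-log series from 100 uM in 0.5% DMSO; gain or loss fitted against vehicle.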
# [3] = read-out: Insulin-like growth factor-binding protein 1 (IGFBP1), IGFBP1 (gene 3484); assay: LTEA_HepaRG_IGFBP1: Life Technologies and Expression Analysis (LTEA) Assay for Insulin-like growth factor-binding protein 1 (IGFBP1) using HepaRG (AID 2283508)
# Method in brief: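 Read-out is qRT-PCR transcript level normalized to three housekeeping genes, fitted in both directions against 0.5% DMSO. Differentiated HepaRG cells received eight half-log concentrations (top 100 uM) in duplicate for 48 h in serum-free induction medium.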
# [4] = read-out: Interleukin 6 (IL6), IL6 (gene 3569); assay: LTEA_HepaRG_IL6: Life Technologies and Expression Analysis (LTEA) Assay for Interleukin 6 (IL6) using HepaRG (AID 2283509)
# Method in brief: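 qRT-PCR read-out of IL6 transcript, normalized to three housekeeping genes, after 48 h chemical exposure of HepaRG cells; 8-point half-log series, top 100 uM, 0.5% DMSO vehicle. Bidirectional curve fitting against DMSO baseline.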
# [5] = read-out: Interleukin 6 Receptor (IL6R), IL6R (gene 3570); assay: LTEA_HepaRG_IL6R: Life Technologies and Expression Analysis (LTEA) Assay for Interleukin 6 Receptor (IL6R) using HepaRG (AID 2283510);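 for AC50: differentiated human HepaRG liver cells in serum-free induction medium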
# Method in brief: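 In this HepaRG screen, test chemicals act on cells for 48 h at up to 100 uM (eight half-log points, duplicate wells). IL6R expression is quantified by qRT-PCR after normalization to ACTB, GAPDH and POLR2A, with DMSO as baseline.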
# [6] = read-out: Keratin 19 (KRT19), KRT19 (gene 3880); assay: LTEA_HepaRG_KRT19: Life Technologies and Expression Analysis (LTEA) Assay for Keratin 19 (KRT19) using HepaRG (AID 2283512)
# Method in brief: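 KRT19 transcript measured by TaqMan qRT-PCR, referenced to three housekeeping genes, after HepaRG cells received test chemicals for 48 h. Eight half-log concentrations, top 100 uM, 0.5% DMSO vehicle; increases and decreases both fitted.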
# [7] = read-out: JUN Transcription Factor, JUN (gene 3725); assay: LTEA_HepaRG_JUN: Life Technologies and Expression Analysis (LTEA) Assay for JUN Transcription Factor using HepaRG (AID 2283513)
# Method in brief: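 Gene-expression endpoint: JUN mRNA (qRT-PCR, normalized to three reference genes) in HepaRG cultures treated 48 h with chemicals, duplicate wells, 100 uM maximum with half-log dilutions; bidirectional fitting relative to 0.5% DMSO.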
# [8] = read-out: Lipase C (LIPC), LIPC (gene 3990); assay: LTEA_HepaRG_LIPC: Life Technologies and Expression Analysis (LTEA) Assay for Lipase C (LIPC) using HepaRG (AID 2283514)
# Method in brief: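 HepaRG, 48 h exposure, 8-pt half-log series from 100 uM in 0.5% DMSO, duplicates. Readout: LIPC mRNA by Fluidigm qRT-PCR, housekeeping-normalized (ACTB/GAPDH/POLR2A). Gain or loss fitted bidirectionally against DMSO baseline.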
# [9] = read-out: Lipoprotein lipase (LPL), LPL (gene 4023); assay: LTEA_HepaRG_LPL: Life Technologies and Expression Analysis (LTEA) Assay for Lipoprotein lipase (LPL) using HepaRG (AID 2283515)
# Method in brief: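 HepaRG, 48 h exposure, 8-pt half-log dilutions from 100 uM, 0.5% DMSO vehicle, duplicates; qRT-PCR (Fluidigm array) of LPL mRNA vs housekeeping genes; bidirectional curve fit relative to DMSO baseline.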
# [10] = read-out: Potassium channel subfamily K member 1 (KCNK1), KCNK1 (gene 3775); assay: LTEA_HepaRG_KCNK1: Life Technologies and Expression Analysis (LTEA) Assay for Potassium channel subfamily K member 1 (KCNK1) using HepaRG (AID 2283511)
# Method in brief: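 HepaRG, 48 h exposure, 8-pt half-log series top 100 uM, 0.5% DMSO vehicle, duplicates. Readout: KCNK1 transcript by qRT-PCR (Fluidigm array), housekeeping-normalized; bidirectional curve fit relative to DMSO baseline.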
smiles,measurement,setting,value
Nc1cnn(-c2ccccc2)c(=O)c1Cl,outcome,[1],inactive
same,outcome,[2],inactive
same,outcome,[3],inactive
same,outcome,[4],inactive
same,outcome,[5],inactive
same,outcome,[6],inactive
same,outcome,[7],inactive
same,outcome,[8],inactive
same,outcome,[9],inactive
Cc1nc(N(C)C)nc(OC(=O)N(C)C)c1C,outcome,[1],inactive
same,outcome,[2],inactive
same,outcome,[3],inactive
same,outcome,[4],inactive
same,outcome,[5],inactive
same,outcome,[10],inactive
same,outcome,[6],inactive
same,outcome,[8],inactive
same,outcome,[9],inactive
CCOc1nc(C(Cl)(Cl)Cl)ns1,AC50,[1],0.965 µM (active)
same,AC50,[2],1.38 µM (active)
same,AC50,[3],1.01 µM (active)
same,AC50,[4],15 µM (active)
same,AC50,[5],0.987 µM (active)
same,AC50,[10],1.22 µM (active)
same,outcome,[6],inactive
same,AC50,[8],0.944 µM (active)
same,AC50,[9],1.06 µM (active)
COc1cc(Cl)c(OC)cc1Cl,outcome,[1],inactive
same,outcome,[2],inactive
same,outcome,[3],inactive
same,outcome,[4],inactive
same,outcome,[5],inactive
same,outcome,[10],inactive
same,outcome,[6],inactive
same,outcome,[8],inactive
same,outcome,[9],inactive
CCOc1cc(C(C)(C)C)ccc1C1COC(c2c(F)cccc2F)=N1 (stereo not drawn),AC50,[1],16.6 µM (active)
same,outcome,[2],inactive
same,outcome,[3],inactive
same,outcome,[4],inactive
same,outcome,[5],inactive
same,outcome,[10],inactive
same,AC50,[6],4.11 µM (active)
same,outcome,[7],inactive
same,AC50,[8],33 µM (active)
same,AC50,[9],52.9 µM (active)
CCCN(CC)CC1COC2(CCC(C(C)(C)C)CC2)O1 (stereo not drawn),outcome,[1],inactive
same,outcome,[2],inactive
same,outcome,[3],inactive
same,outcome,[4],inactive
same,outcome,[5],inactive
same,outcome,[10],inactive
same,outcome,[6],inactive
same,outcome,[7],inactive
same,outcome,[8],inactive
same,outcome,[9],inactive
COP(=S)(OC)Oc1ccc([N+](=O)[O-])c(C)c1,outcome,[1],inactive
same,outcome,[2],inactive
same,outcome,[3],inactive
same,outcome,[4],inactive
same,outcome,[5],inactive
same,outcome,[10],inactive
same,outcome,[6],inactive
same,outcome,[7],inactive
same,outcome,[8],inactive
same,outcome,[9],inactive
C=C(C)CN(CC)c1c([N+](=O)[O-])cc(C(F)(F)F)cc1[N+](=O)[O-],outcome,[1],inactive
same,outcome,[2],inactive
same,outcome,[3],inactive
same,outcome,[4],inactive
same,outcome,[5],inactive
same,outcome,[10],inactive
same,outcome,[6],inactive
same,outcome,[7],inactive
same,outcome,[8],inactive
same,outcome,[9],inactive
COC(=O)NC(=S)Nc1ccccc1NC(=S)NC(=O)OC,AC50,[1],29.9 µM (active)
same,outcome,[2],inactive
same,outcome,[3],inactive
same,outcome,[4],inactive
same,outcome,[5],inactive
same,outcome,[10],inactive
same,outcome,[6],inactive
same,outcome,[7],inactive
same,outcome,[8],inactive
same,outcome,[9],inactive
CS(=O)(=O)c1cc(C(F)(F)F)ccc1C(=O)c1cnoc1C1CC1,outcome,[1],inactive
same,outcome,[2],inactive
same,outcome,[3],inactive
same,outcome,[4],inactive
same,outcome,[5],inactive
same,outcome,[10],inactive
same,outcome,[6],inactive
same,outcome,[8],inactive
same,outcome,[9],inactive
CS(=O)(=O)c1ccc(C(=O)C2C(=O)CCCC2=O)c([N+](=O)[O-])c1,outcome,[1],inactive
same,outcome,[2],inactive
same,outcome,[3],inactive
same,outcome,[4],inactive
same,outcome,[5],inactive
same,outcome,[10],inactive
same,outcome,[6],inactive
same,outcome,[8],inactive
same,outcome,[9],inactive
CC(C)Nc1nc(Cl)nc(NC(C)C)n1,outcome,[1],inactive
same,outcome,[2],inactive
same,outcome,[3],inactive
same,outcome,[4],inactive
same,outcome,[5],inactive
same,outcome,[10],inactive
same,outcome,[6],inactive
same,outcome,[8],inactive
same,outcome,[9],inactive
COc1ccc(-c2ccccc2)cc1NNC(=O)OC(C)C,outcome,[1],inactive
same,outcome,[2],inactive
same,outcome,[3],inactive
same,outcome,[4],inactive
same,outcome,[5],inactive
same,outcome,[6],inactive
same,outcome,[7],inactive
same,outcome,[8],inactive
same,outcome,[9],inactive
C=CCOC(=O)C(C)(C)OC(=O)c1cc(-n2c(=O)cc(C(F)(F)F)n(C)c2=O)ccc1Cl,outcome,[1],inactive
same,outcome,[2],inactive
same,outcome,[3],inactive
same,outcome,[4],inactive
same,outcome,[5],inactive
same,outcome,[6],inactive
same,outcome,[7],inactive
same,outcome,[8],inactive
same,outcome,[9],inactive
CC(C)N1C(=O)c2ccccc2NS1(=O)=O,outcome,[1],inactive
same,outcome,[2],inactive
same,outcome,[3],inactive
same,outcome,[4],inactive
same,outcome,[5],inactive
same,outcome,[10],inactive
same,outcome,[6],inactive
same,outcome,[8],inactive
same,outcome,[9],inactive
Nc1c(Cl)c(F)nc(OCC(=O)O)c1Cl,outcome,[1],inactive
same,outcome,[2],inactive
same,outcome,[3],inactive
same,outcome,[4],inactive
same,outcome,[5],inactive
same,outcome,[6],inactive
same,outcome,[7],inactive
same,outcome,[8],inactive
same,outcome,[9],inactive
CCOc1nc(F)cc2nc(S(=O)(=O)Nc3c(Cl)cccc3Cl)nn12,AC50,[1],14.4 µM (active)
same,outcome,[2],inactive
same,AC50,[3],50 µM (active)
same,AC50,[4],29.8 µM (active)
same,outcome,[5],inactive
same,outcome,[10],inactive
same,AC50,[6],9.92 µM (active)
same,outcome,[8],inactive
same,outcome,[9],inactive

# From PubChem BioAssay (EPA / NIEHS)
